Data published in PubChem BioAssay.
Several values for one entry are separate records, joined by “and”; a condition that tells them apart may be missing. Equal entries are not always repeated. Activity calls are given as the source filed them. Unless noted, no stated cut-off is given here; in the data, active means parasite load remaining mostly below about 12% (no sharp cut-off); inactive means mostly above about 10%. Square brackets hold non-standard residues; d marks the D form. Side chains are listed from the residue outwards. Peptide text beside a SMILES is read from it. * marks the point of attachment. X2 = CCC(C)C(N)C1=NC(C(=O)*)CS1; Orn = NCCC[CH](N)C(=O)O

What was measured:
[1] = P. berghei load reduction in hepatocytes – cell-based, HepG2, luciferase luminescence, HepG2 viability, primary screen (AID 624349);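 further: 100% = mean of DMSO negative control wells on the same plate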; settings: P. berghei liver stage in HepG2, luciferase luminescence, concentration not given here; parasite load remaining: stronger effect = lower value; viability: measured here: HepG2 viability without parasites
[2] = EMT-state selective cytotoxicity in co-culture – imaging, PC-3E GFP, TEM4-18 mCherry, primary screen (AID 1345086;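 active means compounds killing one labelled cell type while sparing the other, by normalised counts and ratio limits, not self-fluorescent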;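 on all read-outs here: cells exposed to compound for 72 h before imaging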;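 on red/green cell ratio (normalised): normalised mesenchymal count divided by normalised epithelial count so high means epithelial killing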); settings: PC-3E GFP / TEM4-18 mCherry co-culture, imaging cell counts, at 1 µM; for red/green cell ratio (normalised): actives lie on both sides, counts scaled to control wells, 1 = unselective
[3] = viability loss with induced miR-34 in A549 – imaging, A549 dox-inducible miR-34, nuclei and caspase counts, primary screen (AID 1347080;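 active means compounds whose cell count with miR-34 switched on is under 0.7 times the count with it off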); settings: A549 miR-34 inducible, Hoechst nuclei count, 48 h
[4] = compounds altering viability of human ES cells (AID 493140; call rule not given here;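 further: cells exposed to compounds for four days before counting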); settings: human embryonic stem cell survival screen; stronger effect = higher value
[5] = measured here: epithelial PC-3E GFP cell survival
[6] = measured here: mesenchymal TEM4-18 mCherry cell survival
[7] = stronger effect = lower value, cell number ratio, induced over uninduced
[8] = measured here: relative caspase fold change +Dox/-Dox
[9] = measured here: total cells with miR-34 induction, stronger effect = lower value
[10] = measured here: total cells without miR-34 induction

Row | Structure (SMILES) | parasite load remaining [1] | viability [1] | red/green cell ratio (normalised) [2] | normalised cell number [2, 5] | normalised cell number [2, 6] | fold change [3, 7] | fold change [3, 8] | cell count [3, 9] | cell count [3, 10] | survival [4]
1 | CN[C@@H]1[C@@H](O[C@H]2O[C@H](CO)[C@@H](N)[C@H](O)[C@H]2O)O[C@H]2C[C@@H](N)[C@H](O[C@H]3[C@H](O)[C@@H](O)[C@H](N)C[C@@H]3N)O[C@@H]2[C@@H]1O | 70.7% (inactive) and 61.8% (inactive) | 108% and 98.4% | 1.38 (inactive) | 0.99 | 1.36 | 0.903 (inactive) | 5.22 | 12300 | 13600 | –
2 | CS(=O)(=O)c1ccc(C(O)[C@H](CF)NC(=O)C(Cl)Cl)cc1 (some centres undefined) | 50.1% (inactive) | 102% | 0.78 (inactive) | 0.91 | 0.71 | 0.945 (inactive) | 2.12 | 10700 | 11400 | –
3 | OC[C@@H](O)C(O[C@@H]1O[C@H](CO)[C@H](O)[C@H](O)[C@H]1O)[C@H](O)[C@@H](O)CO (some centres undefined) | 63.4% (inactive) | 99.9% | 1.21 (inactive) | 0.87 | 1.06 | 0.87 (inactive) | 4.32 | 11300 | 13000 | –
4 | CCCC[C@@H](CC)COC(=O)c1ccccc1O | 49.2% (inactive) | 118% | 0.88 (inactive) | 1.19 | 1.04 | 0.858 (inactive) | 1.6 | 11400 | 13300 | –
5 | O=C(O)c1cc(O)c2c(c1)[C@@H]([C@H]1c3cc(C(=O)O)cc(O)c3C(=O)c3c(O[C@H]4O[C@H](CO)[C@@H](O)[C@H](O)[C@H]4O)cccc31)c1cccc(O[C@H]3O[C@H](CO)[C@@H](O)[C@H](O)[C@H]3O)c1C2=O | 132% (inactive) and 77.3% (inactive) | 80.8% and 104% | 0.69 (inactive) | 1.22 | 0.84 | 0.789 (inactive) | 9.83 | 10200 | 12900 | –
6 | C=C(NC(=O)C(=C)NC(=O)c1csc(C2=NC3c4csc(n4)C4NC(=O)c5csc(n5)C(C(C)(O)C(C)O)NC(=O)C5CSC(=N5)C(=CC)NC(=O)C(C(C)O)NC(=O)c5csc(n5)C3(CC2)NC(=O)C(C)NC(=O)C(=C)NC(=O)C(C)NC(=O)C(C(C)CC)NC2C=Cc3c(C(C)O)cc(nc3C2O)C(=O)OC4C)n1)C(N)=O (centres undefined) | 64.9% (inactive) and 23.2% (inactive) | 75.8% and 108% | 0.94 (inactive) | 0.8 | 0.75 | 0.829 (inactive) | 1.94 | 9190 | 11100 | –
7 | NC[C@H]1O[C@H](OC2[C@@H](N)C[C@@H](N)[C@H](O[C@H]3O[C@H](CO)[C@@H](O)[C@H](N)[C@H]3O)[C@H]2O)[C@H](O)[C@@H](O)[C@@H]1O (some centres undefined) | 92.2% (inactive) and 70.3% (inactive) | 72.7% and 101% | 1.25 (inactive) | 0.64 | 0.8 | 0.877 (inactive) | 2 | 11500 | 13200 | –
8 | CC(=O)c1cc2ccccc2oc1=O | 80.8% (inactive) | 96.7% | 0.84 (inactive) | 1.16 | 0.98 | 0.915 (inactive) | 1.42 | 8970 | 9810 | 6.92 (inactive)
9 | C[C@]12CCC(=O)C=C1C=CC1C2CC[C@@]2(C)C1CC[C@@]21CCC(=O)O1 (some centres undefined) | 99.9% (inactive) and 38.4% (inactive) | 91.3% and 97% | 0.76 (inactive) | 1.2 | 0.92 | 0.895 (inactive) | 1.44 | 11200 | 12500 | –
10 | CCCCCCCCCCCCCCCC(=O)OC[C@H](NC(=O)C(Cl)Cl)[C@H](O)c1ccc([N+](=O)[O-])cc1 | 77.1% (inactive) | 134% | 1.04 (inactive) | 1.01 | 1.06 | 0.906 (inactive) | 2.23 | 10500 | 11500 | –
11 | CCN[C@@H]1C[C@H](N)[C@@H](O[C@H]2OC(CN)=CC[C@H]2N)[C@H](O)[C@H]1OC1OC[C@](C)(O)[C@H](NC)[C@H]1O (some centres undefined) | 81% (inactive) | 99.2% | 0.96 (inactive) | 1.05 | 1 | 0.763 (inactive) | 6.26 | 8580 | 11200 | –
12 | C[N+](C)(C)CCOP(=O)([O-])OP(=O)(O)OC[C@H]1OC(n2ccc(N)nc2=O)[C@H](O)[C@@H]1O (some centres undefined) | 169% (inactive) and 55.3% (inactive) | 92.4% and 97.3% | 1.29 (inactive) | 0.95 | 1.22 | 0.9 (inactive) | 4.71 | 12600 | 14000 | –
13 | CC(C)(C)NC(=O)[C@H]1CCC2C3CCC4NC(=O)C=C[C@]4(C)C3CC[C@@]21C (some centres undefined) | 30.5% (inactive) | 97.9% | 1.12 (inactive) | 0.62 | 0.69 | 0.895 (inactive) | 2.7 | 11000 | 12300 | –
14 | CC(C)(O/N=C(\C(=O)N[C@@H]1C(=O)N2C(C(=O)[O-])=C(C[n+]3ccccc3)CSC12)c1csc(N)n1)C(=O)O (some centres undefined) | 57.9% (inactive) | 101% | 0.74 (inactive) | 1.28 | 0.94 | 0.922 (inactive) | 3.92 | 12200 | 13200 | –
15 | CNCC[C@@H](Oc1ccccc1)c1ccccc1 | 48% (inactive) | 116% | 1.13 (inactive) | 1.27 | 1.44 | 0.971 (inactive) | 1.23 | 10900 | 11200 | –
16 | O=C1[C@H](CCC(O)c2ccc(F)cc2)[C@@H](c2ccc(O)cc2)N1c1ccc(F)cc1 (some centres undefined) | 127% (inactive) and 58.1% (inactive) | 82.3% and 90.7% | 1.19 (inactive) | 0.87 | 1.03 | 0.905 (inactive) | 1.79 | 11700 | 12900 | –
17 | CCC(C)C(N)C1=NC(C(=O)NC(CC(C)C)C(=O)NC(CCC(=O)O)C(=O)NC(C(=O)NCCCCC2NC(=O)C(CC(N)=O)NC(=O)C(CC(=O)O)NC(=O)C(Cc3cnc[nH]3)NC(=O)C(Cc3ccccc3)NC(=O)C(C(C)CC)NC(=O)C(CCCN)NC2=O)C(C)CC)CS1 (stereo not drawn) (cyclo(DNK([Ile-Glu-Leu-X2])[Orn]IFH); configuration not given here) | 93.7% (inactive) and 69.5% (inactive) | 71.2% and 97.2% | 0.87 (inactive) | 1.23 | 1.06 | 0.838 (inactive) | 0.994 | 10300 | 12300 | –
